Active and inactive are the calls of the source. No rule for the calls is given here.
Assay: C difficile toxins, biochemical counterscreen, UDPG substrate absence, confirmatory dose response (AID 720650)
Conditions: series mostly up to 19.5 µM; activity change, negative = inhibition: at the top concentration

SMILES	activity change, negative = inhibition	AC50
Cn1c(=O)c2c(nc(N3CCOCC3)n2CCSc2ncccn2)n(C)c1=O	-6.82% (inactive)	–
O=P1(Oc2ccccc2)OCCCS1 (stereo unspecified)	-5.63% (inactive)	–
O=C(Nc1ccccc1F)N(Cc1ccc(F)cc1)Cc1nc2ccccc2c(=O)[nH]1	-7.11% (inactive)	–
O=C1/C(=C/c2cccnc2)SC(=NCc2ccccc2)N1Cc1ccccc1	-7.63% (inactive)	–
CC(=O)c1ccc(Nc2ccc(-c3ccccc3F)nn2)cc1	–	> 39 µM (inactive)
O=C(CSc1cccc2cccnc12)N/N=C/c1ccc(O)cc1	–	11.1 µM (active)
CCCCc1[nH]c(=O)c(C#N)c2c1CCCC2	-12.9% (inactive)	–
O=C(C[C@@H]1CC[C@@H]2[C@H](COC[C@@H](O)CN2C(=O)c2ccccn2)O1)NC1CCC1	-2.66% (inactive)	–
O=C(C[C@@H]1CC[C@H]2[C@@H](COC[C@H](O)CN2C(=O)c2ccccn2)O1)NC1CCC1	-6.78% (inactive)	–
Nc1ncc(S(=O)(=O)c2ccc([N+](=O)[O-])cc2)s1	-5.28% (inactive)	–
COc1cc(/C=N/NC(=O)c2nnn(-c3nonc3N)c2C(C)C)ccc1O	2.07% (inactive)	–
Cc1ccccc1C(C(=O)NC1CCCCC1)N(C(=O)c1ccccn1)c1cccnc1 (stereo unspecified)	-0.409% (inactive)	–
C[C@@H]1CN([C@@H](C)CO)S(=O)(=O)c2ccc(-c3ccncc3)cc2O[C@@H]1CN(C)Cc1ccc(Oc2ccccc2)cc1	-13.4% (inactive)	–
COc1nc(C)cc(C)c1S(=O)(=O)c1ccc(Cl)cc1	-8.33% (inactive)	–
O=C(C[C@H]1CC[C@@H]2[C@H](COC[C@@H](O)CN2C(=O)Nc2ccc(Cl)c(Cl)c2)O1)NCc1ccncc1	-7.89% (inactive)	–
COCc1c(Br)c(C)nc(OCC(=O)N/N=C/c2ccc(C)o2)c1C#N	6.67% (inactive)	–

— PubChem BioAssay AID720650 (Broad Institute, 2013)
